BJeLR viability: BJeLR cell viability loss; BJeLR (HRASV12) viability, CellTiter-Glo ATP luminescence, 48 h; inhibition, % (no concentration beside the values); actives 0.17% (n = 300,000); AID 1554; in the data active means inhibition above about 50%
SARS 3CLpro inh: SARS-CoV 3CLpro protease inhibition. recombinant SARS-CoV 3CLpro, quenched FRET peptide cleavage. inhibition, % at 6 µM. actives 0.14% (n = 290,000). AID 1706; in the data active means inhibition above about 12%
SSB-PriA inh: inhibitors of Klebsiella pneumoniae PriA binding to SSB C-terminal tail | AlphaScreen SSBct-PriA binding, biotinylated peptide | inhibition, % at 33 µM | actives 0.6% (n = 430,000) | AID 1272365; in the data active means inhibition mostly above about 37%, no sharp cut-off; inactive means mostly below about 20%
Hits are given with their value; n = inactive; x = not tested or not shown; ! = not confirmed by another sample. Hits are enriched below; roughly 0.78% of the tested compounds scored in any of these assays.

SMILES	BJeLR viability	SARS 3CLpro inh	SSB-PriA inh
NC(=NOC(=O)c1cc(Cl)ccc1Cl)c1ccncc1	x	x	n
CC(C)n1c(/C=C/[C@H](O)C[C@H](O)CC(=O)O)c(-c2ccc(F)cc2)c2ccccc21	x	x	n
COCCCn1c(NS(=O)(=O)c2ccccc2)c(S(=O)(=O)c2ccc(C)cc2)c2nc3ccccc3nc21	x	x	72
CCNc1sc(C(=O)c2cccs2)c(N)c1C#N	n	n	n
O=C(COC(=O)c1ccc([N+](=O)[O-])s1)NCc1ccccc1	n	n	n
O=C(NC1CC1)c1csc(NS(=O)(=O)c2ccccc2)n1	x	x	n
Cc1[nH]n(-c2ccccc2)c(=O)c1/C=N/Nc1nncc(-c2ccccc2)n1	57.2	n	x
CC(=O)c1cccc(NC(=O)/C=C/c2ccc([N+](=O)[O-])s2)c1	63	n	n
Nc1ccc(Nc2ccccc2)c(Cl)c1	n	n	52
CN(C)c1nc(-c2ccccn2)nnc1-c1ccccc1	81.7	n	97.7
COCCCn1c(NS(=O)(=O)c2ccc(C)cc2)c(S(=O)(=O)c2ccc(C)cc2)c2nc3ccccc3nc21	x	x	59
COc1ccc(S(=O)(=O)N2CCCC2CNC(=O)C(=O)Nc2ccc(C)cc2)cc1 (stereo unspecified)	n	x	n
O=C(CSc1ccc2nnc(CCNC(=O)c3ccccc3)n2n1)OCc1ccccc1	x	x	n
COc1cccc(OC)c1C(=O)Nc1sc2c(c1C(N)=O)CCN(Cc1ccccc1)C2	n	n	n
CN1CCc2cc(C(CNC(=O)COc3ccc(Cl)cc3Cl)N3CCCC3)ccc21 (stereo unspecified)	x	x	n
O=C(Cc1cccc2ccccc12)NCC(c1ccc(F)cc1)N1CCOCC1 (stereo unspecified)	x	x	n
CCc1ccc2c(c1)C(C)(C)C1(/C=C/c3ccco3)NC(=O)CCN21 (stereo unspecified)	x	x	50.0
CCOc1ccc(NN=C(C(=O)OC)C(=O)OC)c([N+](=O)[O-])c1	n	n	n
COC(=O)c1c(NC(=O)CC2SC(=N)NC2=O)sc2c1CCC(C(C)(C)C)C2 (stereo unspecified)	x	x	n
Oc1c(Cl)ccc2cccnc12	x	x	82
O=C(c1ccc(F)cc1Cl)N1C2C=CCC1CC2 (stereo unspecified)	x	x	n
Nc1c2c(nc3ccccc13)CCCC2	n	n	n
Cc1ccccc1-c1nc2ccccn2c1N	x	x	n
CCOC(=O)COc1ccc2ccccc2c1/C=C/[N+](=O)[O-]	n	n	n
CCc1cccc(Nc2c([N+](=O)[O-])cc(C(=O)N3CC(=O)Nc4ccccc43)cc2[N+](=O)[O-])c1	n	n	47.7
SMILES	BJeLR viability	SARS 3CLpro inh	SSB-PriA inh
O=C(c1ccc2c3n(nc2c1)-c1ccccc1CO3)N1CCOCC1	57	x	n
Cc1cc2nc3ccc(=[N+](C)C)cc-3sc2cc1N	57.0	n	83.1
O=C(CNC(=O)c1ccccc1)NCc1cnn2ccccc12	x	x	n
CC(OC(=O)CNS(=O)(=O)c1ccc2ccccc2c1)C(=O)N(C)c1ccccc1 (stereo unspecified)	n	n	n
CN1C(=O)N(C)C(=O)C2(Cc3cc(N)ccc3N3CCN(c4ccccc4F)CC32)C1=O (stereo unspecified)	n	n	x
CCNc1sc(C(=O)c2cccs2)c(N)c1-c1nc2ccccc2s1	n	n	55
O=C(NCc1ccc(F)cc1)C(=O)NCC1OCCN1S(=O)(=O)c1ccc([N+](=O)[O-])cc1 (stereo unspecified)	x	x	n
Oc1ccc(CN2CCCCC2)c2cccnc12	n	n	99
CC(C)N1CCc2c(sc(NC(=O)Cc3ccccc3)c2C(N)=O)C1	n	n	n
CCOC(=O)C1=C(C)NC2=C(C(=O)c3ccccc32)C1c1ccc(O)cc1 (stereo unspecified)	n	n	52
CCCS(=O)(=O)N1CCCC(C(=O)NCCCSC2CCCCC2)C1 (stereo unspecified)	x	x	n
COc1ccc(N(C(=O)Cc2cccs2)C(C(=O)NC2CCCC2)c2ccncc2)cc1 (stereo unspecified)	n	n	n
CCCCC(=O)Nc1ccc(C(=O)Nc2ccc(OC)cc2[N+](=O)[O-])cc1	n	n	n
O=[N+]([O-])c1ccc(O)c(-c2cc(C(F)(F)F)nc(-c3ccccc3)n2)c1	68.0	n	n
O=C(Nc1ccc(F)c(F)c1)C(=O)N1CCC(Cc2ccccc2)CC1	x	x	n
CCS(=O)(=O)N1CCN(c2ccc([N+](=O)[O-])c(NC(C)c3ccccc3)c2)CC1 (stereo unspecified)	n	n	n
CCOC(=O)CN1C(=O)CSC1=O	x	x	n
COc1ccc(S(=O)(=O)NCCc2ccc(N(C)C)cc2)cc1Cl	x	x	n
COC(=O)c1ccc(CN2CCC(c3nn(C)c(=O)n3-c3ccccc3)CC2)o1	x	x	n
Cc1ccc(C)c(N=Nc2nc3ccccc3n2C)c1	n	n	n
Cc1ccc(N2CC(C(=O)NCCCn3ccnc3)CC2=O)cc1 (stereo unspecified)	n	n	n
O=[N+]([O-])c1ccc(F)c2ncccc12	x	x	n
CCN(C(=O)C1CN(S(C)(=O)=O)C1)c1cccc(C)c1	x	x	n
O=C(O)c1ccccc1Nc1ccc([N+](=O)[O-])c2nonc12	n	n	57!
CC(=NN=C(N)SC1CC(=O)N(c2cccc(Cl)c2)C1=O)c1cccs1 (stereo unspecified)	x	x	n
SMILES	BJeLR viability	SARS 3CLpro inh	SSB-PriA inh
O=C(NCCNC(=O)c1cc(OCC(F)(F)F)ccc1OCC(F)(F)F)Nc1cccc(C(F)(F)F)c1	n	16.4	n
O=C(Nc1ccccc1N1CCCC1)c1cc(S(=O)(=O)N2CCOCC2)ccc1Cl	n	x	n
CCCOc1cc(N)ccc1C(=O)OCCN(CC)CC	x	x	n
Cc1cc(Cl)ccc1NC(=O)CSc1cccc2cccnc12	x	x	n
COC(=O)c1ccccc1NC(=O)c1ccc(N2CCCCS2(=O)=O)cc1	x	x	n
CCOC(=O)c1cc2c(c(C(=O)OCC)c1O)CCCC2	x	x	n
CCN(c1cccc(C)c1)C(C(=O)Nc1ccc(OC)cc1)c1cc2c(cc1[N+](=O)[O-])OCO2 (stereo unspecified)	n	n	40
CC1C/C(=N/Nc2ccc([N+](=O)[O-])cc2[N+](=O)[O-])CC(C)(C)C1 (stereo unspecified)	n	n	x
O=C(Nc1ccc2c(c1)OCO2)N1C2CCC1CN(Cc1ccccc1)C2	x	x	n
O=C(Cc1ccc([N+](=O)[O-])cc1)NN=Cc1ccc([N+](=O)[O-])o1	x	x	n
COC(=O)CCCSc1nccn1-c1ccccc1	n	n	n
COc1ccc(C(C(=O)NC2CCCCC2)N(C(=O)CCl)c2cccc(Cl)c2)cc1 (stereo unspecified)	119.0	n	n
COc1ccccc1-[n+]1c(C)cc(/C=C2\Sc3ccccc3N2C)cc1C	73.4	n	x
O=C(NCCc1csc(-c2ccc(Cl)cc2)n1)C1CCCC1	x	x	n
O=C(CCl)N=c1sccn1Cc1cccc2ccccc12	n	n	n
C=CCNC(=O)C(=O)N1CCN(c2cccc(Cl)c2)CC1	x	x	n
O=C(Nc1ccc(-c2ccc3nnc(-c4ccccn4)n3n2)cc1)C1CCCC1	x	x	n
COc1ccc(/C=N\NC(=O)c2cccc(F)c2)cc1COc1ccccc1	54	x	x
N#Cc1nc(-c2ccco2)oc1N1CCN(c2cccc(Cl)c2)CC1	n	n	49.9
COc1ccc(C)c2sc(N3CCN(C(=O)C4CCCN4S(=O)(=O)c4cccs4)CC3)nc12 (stereo unspecified)	x	x	n
CC(OC(=O)COc1ccc(Nc2ccccc2)cc1)C(=O)N(C)c1ccccc1 (stereo unspecified)	n	x	40.1
CC(=O)N1N=C(c2ccccc2)CC1c1ccccc1[N+](=O)[O-] (stereo unspecified)	n	n	n
c1cnn(-c2ccc(N3CCNCC3)nn2)c1	x	x	n
Cc1cccc(CCN=c2c([N+](=O)[O-])nn(-c3ccccc3)n2O)c1	n	n	39.5
CCOC(=O)N1CCN(Cc2ccccn2)CC1	n	n	n
O=C(NCC[C@H](O)c1cccs1)C(=O)Nc1cc2c3c(c1)CCN3C(=O)CC2	x	x	n
CC(C)NC(=O)CCCCn1c(=O)c2ccccc2n(CC(=O)NCc2ccc3c(c2)OCO3)c1=O	x	x	n
COC(=O)[C@@H]1Cc2c([nH]c3ccccc23)C(C)(C)N1C(=O)CCl	91	n	n
